# This is part of a sample that, as a whole, favours compounds with a hit. Of some 79,000 tested, about 15% had one in any assay. Values without a mark were called inactive. Calls of active or inactive are those of the source. No stated cut-off is given here; in the data, active means growth inhibition above about 70%; inactive means the rest.
# Test: NCI Yeast Anticancer Drug Screen. Data for the sgs1 mgt1 strain (AID 161);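 further: 0% = growth of cultures given vehicle only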
# Conditions: S. cerevisiae sgs1 mgt1 strain, at 50.0 µM, active compounds read high
# Method in brief: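 Growth of a repair-deficient yeast mutant was monitored after compound treatment and expressed as inhibition relative to vehicle-treated cultures.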
row,Structure (SMILES),growth inhibition
1,CC12CCC(=O)C=C1CCC1C2CCC2(C)C(O[Si](C)(C)OC3CCC4C5CCC6=CC(=O)CCC6(C)C5CCC34C)CCC12 (stereo not given),95.8% (active)
2,CC1=C[C@H]2O[C@H]3C[C@H]4OC(=O)/C=C\C=C\C(=O)OCC[C@@H](C)[C@H](O)C(=O)OC[C@@]2(CC1)[C@@]4(C)[C@]31CO1,92.8% (active)
3,CCCCCCCC[As](C)(=O)O,4.5%
4,OC1C2[C@@H](O)CCCN2C[C@@H](O)[C@H]1O (stereo not given in full),-34.5%
5,COC1(O[C@H]2CC[C@H]3[C@@H]4CCC5=CC(=O)CC[C@]5(C)[C@H]4CC[C@]23C)CCCCC1,99.5% (active)
6,O=[N+]([O-])c1ccc(CS(=O)(=O)C(Cl)(Cl)Cl)o1,97.5% (active)
7,CC([CH2][Hg][Cl])c1ccccc1 (stereo not given),99.6% (active)
8,CC(C)CC[CH2][Pb]([CH2]CCC(C)C)([CH2]CCC(C)C)[O]C(=O)C(Cl)(Cl)Cl,98.4% (active)
9,COC1OC(OC)[CH]([Hg][Cl])C1OC (stereo not given),99.4% (active)
10,S=C=[N][Sn]([N]=C=S)([c]1ccccc1)[c]1ccccc1.c1ccc2nc(-c3ccc4ccccc4n3)ccc2c1,91.5% (active)
11,CSCCC([NH-])C(=O)O.CSCCC([NH-])C(=O)O.[Zn+2] (stereo not given),99.2% (active)
12,C[PH+](C)C.C[PH+](C)C.[Au],91% (active)
13,O=C(O)C(Br)C(Br)C(=O)O.[Ag] (stereo not given),98.7% (active)
14,CCC1CN1P(=O)(Oc1ccccc1)N1CC1CC (stereo not given),-14.8%
15,CCCCCc1cc(O)c(CCCC)c(O)c1,99% (active)
16,N#CC(Cl)(Cl)CCl,-9%
17,O=C(Cc1c2ccccc2cc2c1ccc1ccccc12)N(CCCl)CCCl,99.2% (active)
18,CC[C@@]1(O)C(=O)OCc2c1cc1n(c2=O)Cc2cc3c(OC)cccc3nc2-1,82.4% (active)
19,CCOC(=O)NP(=O)(NNc1ccccc1)NNc1ccccc1,98.8% (active)
20,C=C1C(=O)O[C@@H]2C[C@@H](C)[C@@H]3C=CC(=O)[C@@]3(C)[C@@H](O)[C@H]12,27.5%

row,Structure (SMILES),growth inhibition
1,O=C(O)C(F)(F)F.[Ag],99.1% (active)
2,O=C(CBr)Nc1ccccc1,98.4% (active)
3,C1=C[N-]c2c3c(ccc2=C1)=CC=C[N-]3.C1=C[N-]c2c3c(ccc2=C1)=CC=C[N-]3.F[P-](F)(F)(F)(F)F.[Cu+2],99.5% (active)
4,O=[N+]([O-])/C=C/c1ccccc1Cl,93.3% (active)
5,CCOP(=S)(OCC)SSSP(=S)(OCC)OCC,15.7%
6,CCOC(=O)c1ccc(N=Cc2ccc(N(CCCl)CCCl)cc2C)cc1,67.7%
7,COc1ccc2c(c1)CCC(N1CCCC(=O)C1)C2 (stereo not given),66%
8,CCCCCCC(=O)[O][Hg][c]1ccccc1,99.7% (active)
9,CCC[CH2][Sn]1([CH2]CCC)[O]C(=O)c2cccnc2[S]1,77% (active)
10,C[AsH](C)CC[AsH](C)C.C[AsH](C)CC[AsH](C)C.C[AsH](C)CC[AsH](C)C.[Ni],96.7% (active)
11,O=c1[nH]c2ccccc2n1C1CCN(CCCC(c2ccc(F)cc2)c2ccc(F)cc2)CC1,48.7%
12,O=[C-]c1ccccc1[C-]=O.[Pd+2].c1ccc([PH+](c2ccccc2)c2ccccc2)cc1.c1ccc([PH+](c2ccccc2)c2ccccc2)cc1,84.5% (active)
13,c1ccc(C(c2ccccc2)c2cccnc2)cc1,91.6% (active)
14,C#CC[As+](c1ccccc1)(c1ccccc1)c1ccccc1,92.5% (active)
15,CC[CH2][Pb]([CH2]CC)([CH2]CC)[O]C(C)=O,93.8% (active)
16,CC[PH+](CC)CC.[Cl][Au],91.3% (active)
17,CN(C)[PH+](N(C)C)N(C)C.CN(C)[PH+](N(C)C)N(C)C.[C-]#[O+].[C-]#[O+].[C-]#[O+].[C-]#[O+].[C-]#[O+].[C-]#[O+].[Co].[Co].[Hg],99.6% (active)
18,CC1=C(N2CC2)C(=O)c2nc3n(c2C1=O)CCC3OC(=O)CCl (stereo not given),72.2% (active)
19,[N-]=[N+]=Nc1c([N+](=O)[O-])c(=O)n2c3c(cccc13)CCC2,92.8% (active)
20,CCC[CH2][Sn]1([CH2]CCC)[O]CC(CN2CCCCC2)[O]1 (stereo not given),82.8% (active)
